The full ranking holds about 33,000 sequences; the median of “E-score (-0.5 to 0.5)” is about -0.036, and the highest 2% start at about 0.37. The full list was thinned out, with the highest values kept by preference.
Molecular target: T1, Yer064c (UniProt P40041)
T1 sequence: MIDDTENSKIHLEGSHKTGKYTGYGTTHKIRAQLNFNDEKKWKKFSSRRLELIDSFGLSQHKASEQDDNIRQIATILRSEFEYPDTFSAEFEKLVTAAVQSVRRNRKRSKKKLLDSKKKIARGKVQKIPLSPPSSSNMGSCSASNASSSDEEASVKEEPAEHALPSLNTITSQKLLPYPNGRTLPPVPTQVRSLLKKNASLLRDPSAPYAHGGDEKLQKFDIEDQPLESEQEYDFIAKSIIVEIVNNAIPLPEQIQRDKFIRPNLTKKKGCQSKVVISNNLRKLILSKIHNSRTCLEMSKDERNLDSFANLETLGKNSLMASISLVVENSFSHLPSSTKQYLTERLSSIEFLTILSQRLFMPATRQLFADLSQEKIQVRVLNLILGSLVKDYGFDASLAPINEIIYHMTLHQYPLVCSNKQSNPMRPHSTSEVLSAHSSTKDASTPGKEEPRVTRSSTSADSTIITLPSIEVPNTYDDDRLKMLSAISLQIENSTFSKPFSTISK
Assay: PBM E-score (8-mer binding enrichment) (E-score (-0.5 to 0.5)); higher = stronger / more preferred TF binding
Details: protein concentration: 200 nM; construct: GST-full length
Experimental: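 Universal 'all 10-mer' protein binding microarrays (Agilent AMADID 015681) probed with GST-tagged S. cerevisiae TFs (full-length or DBD) made by in vitro transcription/translation (PURExpress), about 100-200 nM. Bound TF was detected with fluorescent anti-GST. Each ungapped 8-mer (which stands for itself and its reverse complement) is scored by the PBM enrichment score (E-score), a modified Wilcoxon-Mann-Whitney statistic from -0.5 to +0.5, computed with the Universal PBM Analysis Suite. Scale: above 0.35 generally sequence-specific binding.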

Sequence | PBM E-score
GTCTGTCA | -0.107
ACGCTATG | -0.064
CTAGAGGC | -0.0949
GATAATAA | -0.0817
GTCAATTA | 0.123
CCTAATCC | -0.33
ACGACTGG | 0.148
AGTAGTAA | 0.156
AGACTCCT | 0.337
CTAGAGTA | 0.138
AAATGATC | 0.121
ACGGCCTC | -0.163
AATGAGGA | -0.00162
GGTCACAC | -0.00398
GACGAAGC | -0.0864
ACAGACTC | 0.269
ATTGGGTA | -0.138
AACAGTCT | 0.204
AATCAGCC | 0.355
ACTGGGAC | 0.0246
GTAATCAC | 0.413
AGTCATCG | 0.492

Sequence | PBM E-score
TGACGACA | 0.102
TAGTCAGA | 0.457
GGCAGTAA | 0.0188
TAAGACAA | -0.0363
CGTCAATC | 0.17
CCTCATGA | 0.16
CTAGTAAG | 0.0365
GAACTAAC | -0.0243
ATTTAGGG | -0.0441
ACTCAGGC | 0.331
ACGATTGC | 0.0745
AGAACGTG | -0.217
CGTGAGTC | 0.48
ACTTAGTC | 0.435
AAGATTTA | 0.136
CGTGATTC | 0.418
AATCACCA | 0.374
AGGACTTC | 0.201
GAATCACA | 0.439
AAAGGAAG | -0.0963
CATTCACG | 0.0972
CGACTCAG | 0.45

Sequence | PBM E-score
GACTATAA | 0.389
TAGTCGAA | 0.243
CCCCCCAA | -0.315
AATCATCG | 0.439
GTTCCAAA | -0.00663
ACCTGACT | 0.44
GCGCGGAC | 0.0396
AGGTCACG | -0.143
AAGTGATG | 0.0804
ATTTGAGG | -0.0184
GGGTCACA | 0.00589
CGTCACGC | -0.184
AGCCATTG | 0.247
GCTCTCCA | -0.226
CATTCACC | -0.166
CGAGAATC | 0.117
AGGACTAA | 0.405
GTAGTAAA | 0.107
AATCATGG | 0.42
ACCCCTTA | -0.00226
ATGAAATA | -0.0533
CGTAGTAA | -0.0636

Sequence | PBM E-score
TGAGTCAA | 0.489
AGGTGAGC | -0.00638
ACGACTGA | 0.321
ATGACTTC | 0.469
AAGAGTCT | 0.355
CTGCATTC | -0.0186
CCCCTGAC | 0.173
AATAGTCG | 0.346
CTGAGTGC | -0.0835
CATGGCCG | -0.31
GACTCAGC | 0.457
CCCGTGCC | -0.103
CCCTACGA | 0.0187
AGAGTCAG | 0.457
GTACTTAA | 0.123
ATCTCAGA | -0.113
GTGACTAA | 0.488
GGAGTCCC | 0.189
TCTCACCA | -0.117
CCGACAAA | -0.0238

Reference: the supplement of paper PMC3334620
